# According to PubChem BioAssay (NCATS):
# Records with an inconclusive call do not appear. Entries that show only a call come without a potency. Calls of active or inactive are those of the source. Calls come from the whole dose curve; as a rule, active = well fitted curve in the direction sought with a large enough effect; inconclusive = small, poorly fitted or top-dose-only effect, or another doubt; inactive = no such curve, though single readings can be large; an effect the other way counts as inactive or inconclusive.
# Experiments:
# [1] = biological target: Glutathione peroxidase 1 (Homo sapiens) (UniProt P07203); experiment: Primary qHTS Assay for Inhibitors of Recombinant Selenoprotein Glutathione Peroxidase 1 (GPX1) (AID 1845191); note: nearly all actives have a fitted effect of over 65% in size
# Sequence of Glutathione peroxidase 1 (Homo sapiens) (P07203 whole entry, looked up): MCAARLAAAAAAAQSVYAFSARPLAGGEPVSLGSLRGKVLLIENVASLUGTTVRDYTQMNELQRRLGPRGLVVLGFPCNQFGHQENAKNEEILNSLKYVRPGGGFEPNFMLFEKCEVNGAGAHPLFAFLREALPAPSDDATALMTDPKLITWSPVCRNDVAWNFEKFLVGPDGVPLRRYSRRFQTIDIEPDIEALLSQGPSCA
# Outline: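 GPX1 10 nM, GR 100 nM, GSH 1 mM, NADPH 0.5 mM, CHP 0.5 mM (final). 30-min cpd preincubation, RT. Ex340/Em450 read t=0, t=15 min.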
# [2] = Quantitative High-Throughput drug screen in 47 multiple myeloma cell lines against the NCATS MIPE library collection: FR4_PLB cell viability assay (AID 1918924; note: nearly all actives have a fitted effect of over 35% in size; note: potency is the fitted concentration of half-maximal effect)
# Outline: (§1)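 Relative luminescence from CellTiter-Glo served as the viability signal, referenced to DMSO-treated (100%) and cell-free medium (0%) controls. Treatment lasted 48 hours at 37C with 500 cells per well.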
# [3] = Quantitative High-Throughput drug screen in 47 multiple myeloma cell lines against the NCATS MIPE library collection: Delta47_JCRB cell viability assay (AID 1918925; note: nearly all actives have a fitted effect of over 45% in size; note: potency is the fitted concentration of half-maximal effect)
# Outline: (§2)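 CellTiter-Glo luminescence (ATP) after 48 h compound exposure, 37C/5% CO2; 500 cells/well; MIPE 4.0 approved/investigational drugs pinned in; DMSO = 100%, media only = 0% viability.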
# [4] = Quantitative High-Throughput drug screen in 47 multiple myeloma cell lines against the NCATS MIPE library collection: EJM_DSMZ cell viability assay (AID 1918926; note: nearly all actives have a fitted effect of over 30% in size; note: potency is the fitted concentration of half-maximal effect)
# Outline: as §2
# [5] = Quantitative High-Throughput drug screen in 47 multiple myeloma cell lines against the NCATS MIPE library collection: AMO1_DSMZ cell viability assay (AID 1918927; note: nearly all actives have a fitted effect of over 30% in size; note: potency is the fitted concentration of half-maximal effect)
# Outline: as §2
# [6] = Quantitative High-Throughput drug screen in 47 multiple myeloma cell lines against the NCATS MIPE library collection: ARP1_JJKsccF8 cell viability assay (AID 1918928; note: nearly all actives have a fitted effect of over 40% in size; note: potency is the fitted concentration of half-maximal effect)
# Outline: (§3)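 Viability screen: myeloma cells (500/well) incubated 48 h at 37 °C, humidified 5% CO2, with pinned library compounds; CellTiter-Glo added, luminescence read; DMSO wells set 100%, medium-only wells 0%.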
# [7] = Quantitative High-Throughput drug screen in 47 multiple myeloma cell lines against the NCATS MIPE library collection: ARD_JJKsccE7 cell viability assay (AID 1918929; note: potency is the fitted concentration of half-maximal effect)
# Outline: as §2
# [8] = Quantitative High-Throughput drug screen in 47 multiple myeloma cell lines against the NCATS MIPE library collection: KMM1_JCRB cell viability assay (AID 1918960); note: nearly all actives have a fitted effect of over 30% in size; note: potency is the fitted concentration of half-maximal effect
# Outline: as §3
# [9] = Quantitative High-Throughput drug screen in 47 multiple myeloma cell lines against the NCATS MIPE library collection: JIM3_ECACC cell viability assay (AID 1918963; note: nearly all actives have a fitted effect of over 35% in size; note: potency is the fitted concentration of half-maximal effect)
# Outline: as §1
# [10] = biological target: Luciferin 4-monooxygenase (Photinus pyralis) (UniProt P08659); experiment: Primary firefly luciferase (FLuc) qHTS assay for identification of artifact compounds. (AID 1845220); note: nearly all actives have a fitted effect of over 60% in size
# Outline: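 Reaction readout was CCD-imaged luminescence, taken 5 min after adding 10 nM purified firefly enzyme to compound-treated wells holding 10 uM luciferin and ATP in pH 7.6 buffer.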
# [11] = Primary fluorescence-based thiol-reactive (MSTI) qHTS assay for identification of artifact compounds. (AID 1845221);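 note: thiol-reactive compounds lower the probe fluorescence signal; nearly all actives have a fitted effect of over 65% in size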
# Outline: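 qHTS titration of compound; 4 uM MSTI, PBS pH 7.4, 2% DMSO; 1 h RT, dark; fluorescence 525/598 nm; normalized to Acetyl-MSTI and MSTI; 4-parameter Hill fit.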
# [12] = tested on: Nanoluciferase (engineered Oplophorus gracilirostris luciferase); experiment: Primary Nanoluciferase (NLuc) qHTS assay for identification of artifact compounds. (AID 1845222);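 note: NLuc secreted into diluted conditioned medium of S16 cells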
# Outline: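 Concentration-response data were obtained by luminescence after 5 min with Nano-Glo substrate at 1:100. The enzyme was diluted S16 NLuc-expressing cell medium, preincubated with compound for 15 min at RT. Curves were fitted with a 4-parameter Hill model.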
# [13] = Primary redox qHTS assay for identification of artifact compounds. (AID 1845223)
# Outline: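 Redox-cycling detection via DTT (250 uM final) oxidation coupled to Amplex Red (25 uM)/HRP (250 mU/mL) in HBSS. 15 min preincubation plus 30 min after DTT, room temperature. Ex/Em 525/598 nm; 4-parameter Hill fit against DMSO and 10 uM DA3003.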
# [14] = Quantitative High-Throughput drug screen in 47 multiple myeloma cell lines against the NCATS MIPE library collection: Karpas620_DSMZ cell viability assay (AID 1918959); note: nearly all actives have a fitted effect of over 30% in size; note: potency is the fitted concentration of half-maximal effect
# Outline: as §1
# [15] = Quantitative High-Throughput drug screen in 47 multiple myeloma cell lines against the NCATS MIPE library collection: Karpas417_ECACC cell viability assay (AID 1918961); conditions: Karpas417 myeloma viability, CellTiter-Glo ATP luminescence, 48 h; viability (% of DMSO): at 45.8 µM (top of the series) unless noted; note: potency is the fitted concentration of half-maximal effect
# Outline: as §1
# [16] = biological target: Phospholipid hydroperoxide glutathione peroxidase GPX4 (Homo sapiens) (UniProt P36969); experiment: Primary qHTS Assay for Inhibitors of Recombinant Selenoprotein Glutathione Peroxidase 4 (GPX4) (AID 1845192); note: nearly all actives have a fitted effect of over 65% in size
# Sequence of Phospholipid hydroperoxide glutathione peroxidase GPX4 (Homo sapiens) (P36969 whole entry, looked up): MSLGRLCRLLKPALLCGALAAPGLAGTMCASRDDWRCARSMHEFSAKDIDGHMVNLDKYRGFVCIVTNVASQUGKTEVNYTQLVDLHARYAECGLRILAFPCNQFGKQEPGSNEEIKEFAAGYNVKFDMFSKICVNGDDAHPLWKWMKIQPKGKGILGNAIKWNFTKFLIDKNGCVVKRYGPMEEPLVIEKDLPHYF
# Outline: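 qHTS, GR-coupled: GPX4 200 nM + cpd 30 min RT → GSH 1 mM, NADPH 0.5 mM, GR 100 nM → CHP 0.5 mM start; fluor 340/450 at t0 and t15 min; no-enzyme wells as control.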
# [17] = Quantitative High-Throughput drug screen in 47 multiple myeloma cell lines against the NCATS MIPE library collection: KHM11_PLB cell viability assay (AID 1918962); note: nearly all actives have a fitted effect of over 35% in size; note: potency is the fitted concentration of half-maximal effect
# Outline: as §1
structure (smiles),measurement,setting,value
CNC[C@H](O)c1cccc(O)c1,Potency,[1],inactive
same,Potency,[2],inactive
same,Potency,[3],inactive
same,Potency,[4],inactive
same,Potency,[5],inactive
same,Potency,[6],inactive
same,Potency,[7],inactive
same,Potency,[8],5.26 µM (active)
same,Potency,[9],inactive
CS(=O)(=O)c1ccc(C(=O)Nc2ccc(Cl)c(-c3ccccn3)c2)c(Cl)c1,Potency,[1],inactive
same,Potency,[10],inactive
same,Potency,[11],inactive
same,outcome,[12],inactive
same,outcome,[13],inactive
same,Potency,[2],inactive
same,Potency,[4],inactive
same,Potency,[6],inactive
same,Potency,[7],inactive
same,Potency,[14],inactive
same,Potency,[8],inactive
CO[C@@H]1[C@H](N(C)C(=O)c2ccccc2)C[C@H]2O[C@]1(C)n1c3ccccc3c3c4c(c5c6ccccc6n2c5c31)C(=O)NC4,Potency,[1],inactive
same,Potency,[2],inactive
same,Potency,[3],1.05 µM (active)
same,Potency,[5],0.833 µM (active)
same,Potency,[7],1.05 µM (active)
same,Potency,[14],1.66 µM (active)
same,Potency,[8],2.35 µM (active)
same,Potency,[15],0.469 µM (active)
COc1ccc(C2=N[C@H](c3ccc(Cl)cc3)[C@H](c3ccc(Cl)cc3)N2C(=O)N2CCNC(=O)C2)c(OC(C)C)c1,Potency,[1],inactive
same,Potency,[16],inactive
same,Potency,[3],2.35 µM (active)
same,Potency,[5],1.66 µM (active)
same,Potency,[7],inactive
same,Potency,[14],inactive
same,Potency,[8],inactive
same,Potency,[9],18.7 µM (active)
Cc1[nH]c(=O)c(C#N)cc1-c1ccc2nccn2c1,Potency,[1],inactive
same,Potency,[2],inactive
same,Potency,[3],inactive
same,Potency,[4],inactive
same,Potency,[6],inactive
same,Potency,[7],inactive
same,Potency,[8],inactive
same,Potency,[17],inactive
same,Potency,[9],inactive
NC(N)=NC(=O)c1nc(Cl)c(N)nc1N,Potency,[1],inactive
same,Potency,[16],inactive
same,Potency,[3],8.33 µM (active)
same,Potency,[4],inactive
same,Potency,[6],inactive
same,Potency,[9],inactive
O=C1[C@H](Cc2ccc(O)cc2)N2C(=O)CCN(C(=O)NCc3ccccc3)[C@H]2CN1Cc1cccc2ccccc12,Potency,[1],inactive
same,Potency,[16],inactive
same,Potency,[14],inactive
same,Potency,[8],inactive
same,Potency,[15],inactive
same,Potency,[17],2.96 µM (active)
NS(=O)(=O)c1cc2c(cc1Cl)NC=NS2(=O)=O,Potency,[1],inactive
same,Potency,[2],inactive
same,Potency,[5],inactive
same,Potency,[6],inactive
same,Potency,[7],inactive
same,Potency,[14],inactive
same,Potency,[8],inactive
same,Potency,[9],inactive
COCCNCCCn1c(C(=O)CF)c(-c2ccc(C)cc2)c2c(N)ncnc21,Potency,[16],inactive
same,Potency,[2],13.2 µM (active)
same,Potency,[3],inactive
same,Potency,[4],4.18 µM (active)
same,Potency,[9],inactive
O=NN(CCCl)C(=O)NCCCl,Potency,[16],inactive
same,Potency,[3],inactive
same,Potency,[4],inactive
same,Potency,[5],inactive
same,Potency,[14],inactive
same,Potency,[8],inactive
same,Potency,[17],inactive
same,Potency,[9],inactive
OC[C@H](Cc1ccccc1)Nc1nc(Oc2ccc3c(c2)CCC3)nc2c1ncn2Cc1ccc(-c2ccccc2)cc1,Potency,[1],inactive
same,Potency,[2],inactive
same,Potency,[4],inactive
same,Potency,[15],inactive
NC(=O)c1ccc(-c2nc(-c3ccc4c(c3)OCO4)c(-c3ccccn3)[nH]2)cc1,Potency,[16],inactive
same,Potency,[2],14.8 µM (active)
same,Potency,[3],inactive
same,Potency,[7],inactive
same,Potency,[14],inactive
same,Potency,[8],1.66 µM (active)
same,Potency,[9],inactive
Clc1ccc(Nc2nnc(Cc3ccncc3)c3ccccc23)cc1,Potency,[16],inactive
same,Potency,[10],inactive
same,Potency,[11],inactive
same,outcome,[12],inactive
same,outcome,[13],inactive
same,Potency,[2],inactive
same,Potency,[4],18.7 µM (active)
same,Potency,[5],inactive
same,Potency,[8],inactive
same,Potency,[9],20.9 µM (active)
COc1ccc2c3n(c(=NC(=O)c4cccnc4)nc2c1OC)CCN3,outcome,[16],inactive [at 4.52 µM]
same,Potency,[2],16.6 µM (active)
same,Potency,[3],2.09 µM (active)
same,Potency,[4],7.43 µM (active)
same,Potency,[5],18.7 µM (active)
same,Potency,[6],2.64 µM (active)
same,Potency,[15],inactive
same,Potency,[9],18.7 µM (active)
c1ccc(-c2nn3c(c2-c2ccnc4cc(OCCN5CCOCC5)ccc24)CCC3)nc1,Potency,[1],inactive
same,Potency,[4],inactive
same,Potency,[7],inactive
same,Potency,[14],inactive
same,Potency,[8],inactive
same,Potency,[9],inactive
NNCCc1ccccc1,Potency,[16],inactive
same,Potency,[2],6.62 µM (active)
same,Potency,[3],inactive
same,Potency,[4],inactive
same,Potency,[6],20.9 µM (active)
same,Potency,[7],inactive
same,Potency,[15],inactive
same,Potency,[17],inactive
same,Potency,[9],inactive
O=C1CCCC2=C1C(c1[nH]ncc1Cl)N=C(Nc1nc3ccccc3o1)N2 (configuration not stated),Potency,[16],inactive
same,Potency,[10],inactive
same,Potency,[11],inactive
same,outcome,[12],inactive
same,outcome,[13],inactive
same,Potency,[2],inactive
same,Potency,[5],inactive
same,Potency,[14],4.18 µM (active)
same,Potency,[15],inactive
same,Potency,[17],4.18 µM (active)
CC(=O)NC(C)c1ccc(Oc2ccc(OC(C)C)cc2)cc1 (configuration not stated),Potency,[1],inactive
same,Potency,[6],16.6 µM (active)
same,Potency,[14],0.296 µM (active)
same,Potency,[8],2.64 µM (active)
same,Potency,[9],3.32 µM (active)
Cc1ccc(NC(=O)c2cccc(C(C)(C)C#N)c2)cc1Nc1ccc2ncn(C)c(=O)c2c1,Potency,[1],inactive
same,Potency,[5],5.9 µM (active)
same,Potency,[7],0.332 µM (active)
same,Potency,[14],1.18 µM (active)
same,Potency,[8],2.35 µM (active)
same,Potency,[15],0.187 µM (active)
same,Potency,[17],0.166 µM (active)
same,Potency,[9],11.8 µM (active)
CCn1c(-c2nonc2N)nc2cnc(Oc3cccc(NC(=O)c4ccc(OCCN5CCOCC5)cc4)c3)cc21,Potency,[16],inactive
same,Potency,[2],14.8 µM (active)
same,Potency,[3],8.33 µM (active)
same,Potency,[6],18.7 µM (active)
same,Potency,[7],5.9 µM (active)
same,Potency,[8],7.43 µM (active)
same,Potency,[9],20.9 µM (active)
